# Assay outcomes as filed in PubChem.
# Most compounds without a hit are left out; they make up all but 6.6% or so of the library.
# BoNT A protease: BoNT A light chain protease inhibition; AID 588499; 360,000 tested, 0.17% active; inhibition, % at 10 µM; multiplex microsphere protease substrate cleavage, flow cytometry; in the data active = inhibition above about 30%; inconclusive = no clear call, values can overlap the other calls; note: plate controls were buffer without enzyme for full effect and enzyme alone for no effect
# BoNT F protease: blocks Botulinum neurotoxin F light chain protease | 360,000 tested, 0.22% active | inhibition, % at 10 µM | Multiplex microsphere protease cleavage assay, flow cytometry; in the data active = inhibition above about 35%, passing the limit was not always enough; inconclusive = no clear call, values can overlap the other calls; note: plate controls were buffer without enzyme for full effect and enzyme alone for no effect
# GDH-TPI counter-1: GDH-TPI coupled enzyme inhibition counter-screen; GDH-TPI coupled enzyme counterscreen, NADH absorbance; inhibition, % at 4.8 µM; 360,000 tested, 1.2% active; AID 588335; in the data active = inhibition above about 30%;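 note: 0% = DMSO wells and 100% = wells lacking the enzyme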
# Anthrax LF prot: inhibitors of Bacillus anthracis lethal factor protease | P15917 | inhibition, % at 10 µM | multiplex microsphere protease cleavage assay, LF | 360,000 tested, 0.12% active; in the data active = inhibition above about 30%; inconclusive = no clear call, values can overlap the other calls; note: plate controls were buffer without enzyme for full effect and enzyme alone for no effect
# Target sequence (P15917 whole entry, looked up): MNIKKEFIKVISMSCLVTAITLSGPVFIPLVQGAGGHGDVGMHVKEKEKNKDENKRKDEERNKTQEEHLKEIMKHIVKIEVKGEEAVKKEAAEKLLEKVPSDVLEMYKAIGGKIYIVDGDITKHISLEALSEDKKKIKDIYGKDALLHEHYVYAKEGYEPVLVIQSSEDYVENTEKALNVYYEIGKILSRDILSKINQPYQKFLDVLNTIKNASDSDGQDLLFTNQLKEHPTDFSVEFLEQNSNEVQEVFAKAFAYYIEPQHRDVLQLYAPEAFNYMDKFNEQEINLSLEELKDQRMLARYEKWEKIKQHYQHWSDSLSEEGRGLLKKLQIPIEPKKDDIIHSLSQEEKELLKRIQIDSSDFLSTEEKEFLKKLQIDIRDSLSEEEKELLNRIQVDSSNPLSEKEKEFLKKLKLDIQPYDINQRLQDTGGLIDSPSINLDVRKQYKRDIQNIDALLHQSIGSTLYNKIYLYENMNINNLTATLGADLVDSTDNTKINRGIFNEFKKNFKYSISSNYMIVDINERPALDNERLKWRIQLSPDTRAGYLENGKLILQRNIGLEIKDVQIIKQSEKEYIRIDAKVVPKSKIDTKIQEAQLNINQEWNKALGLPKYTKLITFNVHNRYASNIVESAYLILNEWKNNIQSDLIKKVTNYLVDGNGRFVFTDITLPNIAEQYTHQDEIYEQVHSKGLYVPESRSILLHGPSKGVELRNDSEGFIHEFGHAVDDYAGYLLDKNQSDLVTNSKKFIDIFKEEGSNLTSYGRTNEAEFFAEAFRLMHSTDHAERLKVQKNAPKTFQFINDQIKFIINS
# Mtb FBA inh: inhibitors of M. tuberculosis fructose-bisphosphate aldolase. P9WQA3. purified M. tuberculosis FBA, fluorescence read-out. inhibition, % at 1 µM. 360,000 tested, 2.3% active;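 note: 0% = vehicle and 100% = reference inhibitor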
# Bead autofluor: compound fluorescence in toxin protease inhibitor counterscreen. compound autofluorescence counterscreen, microsphere flow cytometry; active compounds read high. fluorescence intensity (concentration not given with the values). 360,000 tested, 3.1% active. AID 624483; in the data active = fluorescence intensity above about 16000; inconclusive = no clear call, values can overlap the other calls
# Mtb FBA inh conf: Mtb FBA inhibition, confirmed | AID 651616 | purified M. tuberculosis FBA, fluorescence read-out | 5,600 tested, 78% active | inhibition, % at 1 µM | shares compounds with Mtb FBA inh;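 note: 0% = vehicle wells and 100% = reference inhibitor wells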
# GDH-TPI counter-2: counter-screen for M. tuberculosis FBA inhibitors: GDH-TPI coupled enzyme inhibition; 5,600 tested, 81% active; inhibition, % at 1 µM; AID 652141; shares compounds with Mtb FBA inh; GDH-TPI coupled enzyme counterscreen, fluorescence; in the data active = inhibition above about 10%
# Starred values were filed as active, the others as inactive; ? = inconclusive; / = no result given; + = active, no number. Cut-off read from the data, not from the text of the source, unless noted: active = inhibition above about 27%; inactive = the rest.
SMILES,BoNT A protease,BoNT F protease,GDH-TPI counter-1,Anthrax LF prot,Mtb FBA inh,Bead autofluor,Mtb FBA inh conf,GDH-TPI counter-2
Cc1oc2ccccc2c1-c1cn2c(n1)SCC2,?,-5.0,4.6,-5.0,102.4*,23992*,51.8*,41.3*
CCOC(=O)C1(C)CCN1C(=O)c1cc(OC)ccc1Br (centres undefined),0.0,6.0,6.2,-3.1,-2.1,3614,/,/
CN1CCN(C(=O)c2cc3c(s2)-c2ccccc2S(=O)(=O)C3)CC1,-1.1,-5.9,19.4,-14.1,-0.8,6054,/,/
NC(=O)c1ccccc1NC(=O)/C=C/C(=O)O,0.6,3.3,-1.2,-0.5,50.4*,9051,56.6*,48.5*
Cn1c(=O)c2cc(NC(=O)NCc3ccc(Cl)cc3Cl)ccc2n1Cc1ccccc1,0.2,-4.2,8.0,-1.8,48.3*,2851,152.5*,116.6*
O=C1NC(=O)c2cc3ccccc3cc21,3.3,5.8,2.9,0.9,36.5*,5687,34.4*,23.9*
COc1cc(/C=N/Nc2nc3ccccc3[nH]c2=O)ccc1O,0.3,-2.4,9.3,-0.4,0.2,2014,/,/
Cc1cccc(C)c1OCc1nc2ccccc2c(=O)n1/N=C/c1c[nH]c2ccccc12,0.1,-1.9,8.6,-0.4,7.2,2468,/,/
CCOC(=O)c1nn(-c2ccc(Cl)cc2)c2nc(CC)c(C#N)c(=O)n12,1.2,-0.2,20.6,-1.5,37.2*,16274*,1.0,1.1
COc1ccc2c(c1)cc(C(=O)O)n2C,?,?,6.2,3.6,64.5*,?,+,+
Clc1ccc(CSc2ccc(-c3ccccn3)nn2)cc1,-2.5,-3.5,10.1,-2.7,3.2,4754,/,/
CCc1nc2c(OCCOc3ccc(F)cc3)cccn2c1N(C=O)Cc1ccccc1,0.1,-2.3,4.4,-0.6,-1.0,3737,/,/
Cc1c(C)c2ccc(OCC(=O)NCCCN3CCCC3=O)cc2oc1=O,-2.1,-0.3,19.7,-3.4,86.6*,5841,55.7*,45.7*
CCOC(=O)C1=CN(CC)S(=O)(=O)NC1c1ccc2ccccc2c1 (centres undefined),0.2,-0.8,1.8,-5.4,-1.6,4145,/,/
Cc1ccc(N(CC(O)CN2CCOCC2)S(=O)(=O)c2ccc([N+](=O)[O-])cc2)cc1 (centres undefined),-1.4,-9.1,2.2,-0.1,1.5,4611,/,/
CN1CCN(CCCNC(=O)c2cn(C3CCCCC3)c(=O)c3c2c2ccccc2n3C)CC1,0.8,14.4,11.2,-1.3,30.7*,4579,36.9*,40.9*
O=C(NC(Cc1ccccc1)C(=O)O)/C(=C/c1ccc(Br)cc1)NC(=O)c1ccc(Br)o1 (centres undefined),1.6,-2.4,5.8,2.7,3.0,?,/,/
CCCCN1CC2=C(C1=O)C(c1ccc(O)cc1)NC(=O)N2C (centres undefined),-0.4,-5.1,0.6,1.2,1.6,4466,/,/
Cc1cc(C)n2cc(CSC3=NCCS3)nc2n1,0.3,-1.8,3.2,7.1,53.3*,2773,189.9*,155.3*
Cc1nn2c3ccccc3n(CCN3CCCCC3)c2nc1=O,-1.7,-9.7,6.8,1.0,32.2*,3787,154.2*,102.2*
Nc1nc(NC(=O)/C=C\C(=O)O)nn1-c1ccccc1,1.5,13.6,1.6,1.5,2.1,4649,/,/
COc1ccccc1/C=N/NC(=O)c1csc(C)c1C,0.8,2.7,16.7,-0.5,2.0,10612,/,/
COc1ccc2c(CN3CCOCC3)cc(=O)oc2c1,0.5,0.1,/,-2.7,1.6,4315,/,/
FC(F)(F)c1cc(-c2cccs2)nc(-n2cc(Cl)cn2)n1,-0.1,-2.5,19.7,-3.1,30.2*,3993,40.8*,35.2*
O=c1c2ccccc2nc(-c2ccco2)n1-c1ccccc1,0.9,10.3,11.3,-4.2,-1.1,2904,/,/
CCN(CC)CCNC(=O)Cc1c(C(=O)O)n(CC)c2ccccc12,-0.4,-1.7,0.7,-2.1,2.3,12795,/,/
